Compounds without any hit were thinned out: in the full panel of roughly 83,000, 20% have a hit.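 How to read the values: 0–100, growth inhibition (40 = 60% inhibited); 0, no net growth; -100 to 0, cell death (-40 = 40% of starting cells died; -100 = all dead).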 Active and inactive are the calls of the source. How the source made its calls: active means growth percent below 10; inactive means the rest.
How the values were obtained:
Assay in all cases: NCI-60 one-dose screen, 48 h (100 = growth as untreated, 0 = no growth, -100 = all killed)
Conditions in all cases: 10 µM unless noted
RPMI-8226 leukemia = tested on: RPMI-8226 leukemia
OVCAR-8 ovarian = tested on: OVCAR-8 ovarian
OVCAR-5 ovarian = tested on: OVCAR-5 ovarian
OVCAR-4 ovarian = tested on: OVCAR-4 ovarian
IGROV1 ovarian = tested on: IGROV1 ovarian
OVCAR-3 ovarian = tested on: OVCAR-3 ovarian
HS 578T breast = tested on: HS 578T breast
NCI/ADR-RES ovarian = tested on: NCI/ADR-RES ovarian
T-47D breast = tested on: T-47D breast

Measured: growth

COC(=O)/C(CCC=C(C)C)=C1\[C@@H](OC(C)=O)C[C@@]2(C)[C@H]1CC(=O)[C@H]1[C@@]3(C)CC[C@H](NCc4ccccc4)[C@@H](C)[C@@H]3CC[C@@]12C
inactive: RPMI-8226 leukemia 49.5% | OVCAR-8 ovarian 92.4% | OVCAR-5 ovarian 95% | OVCAR-4 ovarian 80.7% | IGROV1 ovarian 73.4% | OVCAR-3 ovarian 89.2% | HS 578T breast 73.7% | NCI/ADR-RES ovarian 88.3% | T-47D breast 92.3%

O=C(/C=C/c1ccc(F)cc1)c1ccc(Nc2nc(NCCO)nc(Nc3ccc(Cl)cc3)n2)cc1
inactive: OVCAR-8 ovarian 78.4% | OVCAR-5 ovarian 96.8% | OVCAR-4 ovarian 78.6% | IGROV1 ovarian 96.4% | OVCAR-3 ovarian 77% | HS 578T breast 86.8% | NCI/ADR-RES ovarian 87.2% | T-47D breast 41.5%
active: RPMI-8226 leukemia 1.78%

COc1cccc(/C=C/C(=O)c2c(C)nc3ccccc3c2/C=C/c2ccccc2)c1OC
active: RPMI-8226 leukemia 6.11% | OVCAR-3 ovarian 2.68%
inactive: OVCAR-8 ovarian 21.6% | OVCAR-5 ovarian 36.4% | OVCAR-4 ovarian 46.3% | IGROV1 ovarian 20.9% | HS 578T breast 37.5% | NCI/ADR-RES ovarian 10% | T-47D breast 11.2%

CC1(O)COCCCCOc2c(CN)cccc2NC(=O)c2nc(cnc2N)-c2ccc(cc2)S(=O)(=O)C(C)(C)C1 (configuration not stated)
inactive: NCI/ADR-RES ovarian 48.5%
active: RPMI-8226 leukemia -36.8% | OVCAR-8 ovarian -22.8% | OVCAR-5 ovarian 3.73% | OVCAR-4 ovarian -70.2% | IGROV1 ovarian -57.3% | OVCAR-3 ovarian -77.2% | HS 578T breast -53.2% | T-47D breast -19.8%

COc1cc(/C=C2\CN(C)C/C(=C\c3cc(CN4CCCCC4)c(O)c(OC)c3)C2=O)cc(CN2CCCCC2)c1O
inactive: RPMI-8226 leukemia 25.9% | OVCAR-8 ovarian 39.2% | OVCAR-5 ovarian 38.8% | OVCAR-4 ovarian 38.6% | IGROV1 ovarian 68.4% | HS 578T breast 81.9% | NCI/ADR-RES ovarian 70.7% | T-47D breast 67.2%
active: OVCAR-3 ovarian 7.74%

COc1cc2nc(NC3CCCC3)nc(NC3CCN(C(C)C)CC3)c2cc1OC
inactive: OVCAR-8 ovarian 89.7% | OVCAR-5 ovarian 107% | OVCAR-4 ovarian 69% | IGROV1 ovarian 82% | OVCAR-3 ovarian 89.4% | HS 578T breast 79.6% | NCI/ADR-RES ovarian 101% | T-47D breast 17.4%
active: RPMI-8226 leukemia -10.7%

O=C(Nc1ccc(Cl)cc1F)c1cc(I)ccc1O
active: RPMI-8226 leukemia 3.96% | HS 578T breast 3.41% | T-47D breast -0.952%
inactive: OVCAR-8 ovarian 10.1% | OVCAR-5 ovarian 79.9% | OVCAR-4 ovarian 23.1% | IGROV1 ovarian 27.2% | OVCAR-3 ovarian 10.4% | NCI/ADR-RES ovarian 11.3%

O=C1Nc2ccccc2/C1=C/c1cccs1
inactive: RPMI-8226 leukemia 93.7% | OVCAR-8 ovarian 91.6% | OVCAR-5 ovarian 95.5% | OVCAR-4 ovarian 37% | IGROV1 ovarian 72% | OVCAR-3 ovarian 90.5% | HS 578T breast 94.8% | NCI/ADR-RES ovarian 91.8%
active: T-47D breast -4.77%

NCCNc1nc2ccccc2c2c(=O)c3cc(F)cc(Cl)c3sc12
active: RPMI-8226 leukemia -33.1% | OVCAR-8 ovarian -49.2% | OVCAR-5 ovarian -81.6% | OVCAR-4 ovarian -73.4% | OVCAR-3 ovarian -88.6% | NCI/ADR-RES ovarian -44.9% | T-47D breast -45.6%
inactive: IGROV1 ovarian 71.9% | HS 578T breast 59.9%

COc1cc(/C=C2\CCC/C(=C\c3cc(CN4CCCCC4)c(O)c(OC)c3)C2=O)cc(CN2CCCCC2)c1O
inactive: RPMI-8226 leukemia 55.5% | OVCAR-8 ovarian 80.6% | OVCAR-5 ovarian 114% | OVCAR-4 ovarian 60.9% | IGROV1 ovarian 88.2% | OVCAR-3 ovarian 65.2% | HS 578T breast 81.4% | NCI/ADR-RES ovarian 87.2% | T-47D breast 104%

COC(=O)/C(CCC=C(C)C)=C1\[C@@H](OC(C)=O)C[C@@]2(C)[C@H]1CC(=O)N[C@H]1[C@@]3(C)CCNC(=O)[C@@H](C)[C@@H]3CC[C@@]12C
inactive: RPMI-8226 leukemia 97.8% | OVCAR-8 ovarian 98.3% | OVCAR-5 ovarian 102% | OVCAR-4 ovarian 101% | IGROV1 ovarian 105% | OVCAR-3 ovarian 107% | HS 578T breast 97.1% | NCI/ADR-RES ovarian 106% | T-47D breast 88.9%

O=C(Nc1ccc(N2CCNCC2)cc1)c1[nH]ncc1Nc1cc(C2CC2)ncn1
inactive: RPMI-8226 leukemia 55.4% | OVCAR-8 ovarian 81.2% | OVCAR-5 ovarian 99% | OVCAR-4 ovarian 62.3% | IGROV1 ovarian 33.4% | OVCAR-3 ovarian 43.7% | HS 578T breast 41.1% | NCI/ADR-RES ovarian 102% | T-47D breast 57.1%

O=Cc1cc2ccccc2nc1Nc1nccs1
inactive: RPMI-8226 leukemia 64% | OVCAR-8 ovarian 47.6% | OVCAR-5 ovarian 85.6% | OVCAR-4 ovarian 75.8% | IGROV1 ovarian 42.6% | OVCAR-3 ovarian 55.2% | HS 578T breast 91.9% | NCI/ADR-RES ovarian 77% | T-47D breast 77.5%

Cn1nc(C(F)(F)F)c(-c2ccc(Cl)c(C(F)(F)F)c2)c1-c1ccc(OCc2ccc(Cl)cc2)cc1O
inactive: OVCAR-5 ovarian 53.4% | OVCAR-4 ovarian 30.2% | IGROV1 ovarian 38.9% | HS 578T breast 22.8%
active: RPMI-8226 leukemia -17.9% | OVCAR-8 ovarian 7.41% | OVCAR-3 ovarian 1.24% | NCI/ADR-RES ovarian 8.38% | T-47D breast -0.38%

O=C(/C=C/c1ccc(C(F)(F)F)cc1)c1ccc(Nc2nc(NCCO)nc(Nc3ccc(Cl)cc3)n2)cc1
active: RPMI-8226 leukemia 6.67%
inactive: OVCAR-8 ovarian 52.6% | OVCAR-5 ovarian 97.3% | OVCAR-4 ovarian 42.2% | IGROV1 ovarian 83.5% | OVCAR-3 ovarian 27.1% | HS 578T breast 72.4% | NCI/ADR-RES ovarian 78.7% | T-47D breast 24.2%

Nc1nc(-c2ccccc2Br)nn1-c1nc2ccccc2s1
inactive: RPMI-8226 leukemia 102% | OVCAR-8 ovarian 97.6% | OVCAR-5 ovarian 98% | OVCAR-4 ovarian 101% | IGROV1 ovarian 101% | OVCAR-3 ovarian 108% | HS 578T breast 104% | NCI/ADR-RES ovarian 105% | T-47D breast 105%

COc1ccc(/C=c2\sc3n(c2=O)NC2C(N=3)N(C)C(=O)N2C)cc1 (configuration not stated)
inactive: RPMI-8226 leukemia 96.1% | OVCAR-8 ovarian 101% | OVCAR-5 ovarian 95.1% | OVCAR-4 ovarian 100% | IGROV1 ovarian 99.8% | OVCAR-3 ovarian 102% | HS 578T breast 95.9% | NCI/ADR-RES ovarian 100% | T-47D breast 102%

Fc1ccc(Oc2ccc(Nc3ncnc4onc(-c5ccccc5)c34)cc2)cc1
inactive: RPMI-8226 leukemia 113% | OVCAR-8 ovarian 95.5% | OVCAR-5 ovarian 101% | OVCAR-4 ovarian 102% | IGROV1 ovarian 87.6% | OVCAR-3 ovarian 109% | HS 578T breast 96.6% | NCI/ADR-RES ovarian 101% | T-47D breast 94.5%

COc1cc(NC(=O)CCSc2nc3ccccc3c(=O)n2CCc2ccccn2)cc(OC)c1OC
inactive: RPMI-8226 leukemia 79% | OVCAR-8 ovarian 79.1% | OVCAR-5 ovarian 89.4% | OVCAR-4 ovarian 46.6% | IGROV1 ovarian 99.8% | OVCAR-3 ovarian 110% | HS 578T breast 89.2% | NCI/ADR-RES ovarian 89.4% | T-47D breast 69.7%

COc1cc(/C=C/C(=O)c2ccc(Cl)cc2)cc(CN2CCCCC2)c1O
inactive: RPMI-8226 leukemia 50.9% | OVCAR-8 ovarian 89.3% | OVCAR-5 ovarian 99.7% | OVCAR-4 ovarian 76.7% | IGROV1 ovarian 90.5% | OVCAR-3 ovarian 93.8% | HS 578T breast 85.4% | NCI/ADR-RES ovarian 88.5% | T-47D breast 79.3%

NCCOc1ncccc1/C=C1\c2ccccc2-c2ccc(F)cc21
active: RPMI-8226 leukemia -14.6%
inactive: OVCAR-8 ovarian 14.9% | OVCAR-5 ovarian 32.1% | OVCAR-4 ovarian 43.3% | IGROV1 ovarian 26.1% | OVCAR-3 ovarian 36.7% | HS 578T breast 44.2% | NCI/ADR-RES ovarian 29.9% | T-47D breast 21.2%

O=C(c1nc2ccccc2[nH]1)C1C(c2cccc([N+](=O)[O-])c2)C2CC3CCCCC3N2[C@@]12C(=O)Nc1cc(Cl)ccc12 (some centres not stated)
active: RPMI-8226 leukemia 7.96%
inactive: OVCAR-8 ovarian 45.1% | OVCAR-5 ovarian 32% | OVCAR-4 ovarian 27.5% | IGROV1 ovarian 10.3% | OVCAR-3 ovarian 45.5% | HS 578T breast 33.6% | NCI/ADR-RES ovarian 39.7% | T-47D breast 38.4%

COC(=O)C1(C)COP(=O)(Nc2ccc(OC)cc2)OC1 (configuration not stated)
inactive: RPMI-8226 leukemia 97.7% | OVCAR-8 ovarian 101% | OVCAR-5 ovarian 108% | OVCAR-4 ovarian 108% | IGROV1 ovarian 108% | OVCAR-3 ovarian 107% | HS 578T breast 106% | NCI/ADR-RES ovarian 99.5% | T-47D breast 93.1%

CCOC(=O)C1=C(C)N=c2s/c(=C\c3ccccc3O)c(=O)n2C1c1ccc(OC)c2ccccc12 (configuration not stated)
active: RPMI-8226 leukemia -15.1%
inactive: OVCAR-8 ovarian 13.2% | OVCAR-5 ovarian 51.6% | OVCAR-4 ovarian 38.6% | IGROV1 ovarian 16.3% | OVCAR-3 ovarian 10.1% | HS 578T breast 10.4% | NCI/ADR-RES ovarian 48.3% | T-47D breast 23.3%

Brc1ccc(Oc2ccc(Nc3ncnc4onc(-c5ccccc5)c34)cc2)cc1
inactive: RPMI-8226 leukemia 90.3% | OVCAR-8 ovarian 97.8% | OVCAR-5 ovarian 105% | OVCAR-4 ovarian 88.2% | IGROV1 ovarian 96.5% | OVCAR-3 ovarian 119% | HS 578T breast 96.8% | NCI/ADR-RES ovarian 94.1% | T-47D breast 77.8%

CCCN1CCN(c2ccc3nc(-c4ccc5nc(-c6cc(OC)ccc6OC)[nH]c5c4)[nH]c3c2)CC1
inactive: OVCAR-8 ovarian 106% | OVCAR-5 ovarian 113% | OVCAR-4 ovarian 81.1% | IGROV1 ovarian 103% | OVCAR-3 ovarian 122% | HS 578T breast 111% | NCI/ADR-RES ovarian 111% | T-47D breast 98.8%
active: RPMI-8226 leukemia -17%

O=C(c1nc2ccccc2[nH]1)C1C(c2ccc(F)cc2)C2CC3CCCCC3N2[C@@]12C(=O)Nc1ccc(Cl)cc12 (some centres not stated)
inactive: RPMI-8226 leukemia 13.9% | OVCAR-8 ovarian 61.2% | OVCAR-5 ovarian 61.8% | OVCAR-4 ovarian 31.5% | IGROV1 ovarian 42.8% | OVCAR-3 ovarian 50.1% | HS 578T breast 69.2% | NCI/ADR-RES ovarian 51% | T-47D breast 37.4%

Cc1sc2ncnc(Sc3nc4ccccc4[nH]3)c2c1C
active: RPMI-8226 leukemia -27.1% | OVCAR-8 ovarian -66.1% | OVCAR-5 ovarian -58.6% | OVCAR-4 ovarian -15.4% | IGROV1 ovarian -76.5% | OVCAR-3 ovarian -86.1% | HS 578T breast -27.5% | T-47D breast -55.4%
inactive: NCI/ADR-RES ovarian 20.1%
